# Hits are enriched below; roughly 1.3% of the tested compounds scored in any of these assays.
# IL2 activator: activators of IL-2; IL-2 activation reporter assay, cell-based qHTS; stimulated with anti-CD3/CD4/CD28 beads; in transgenic mouse T cells; hit rate 0.065% among 360,000; activation, % (series mostly up to about 46 µM); in the data active = activation above about 50%; inconclusive = mostly about 30% to 49%; also: 0% is about no effect
#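 Readout is EGFP and DsRed signal by fluorescent plate cytometry after 18 h at 37 degrees C. Transgenic mouse T cells (750/well) received compound for 60 min before bead stimulation (anti-CD3, anti-CD4, anti-CD28); memory T cells served as non-tolerant control.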
# Chronic BCR inh: blocks chronic active B-cell receptor signaling; ABC-DLBCL IkBa-CBG/CBR reporter, luminescence ratio, 4 h; Potency, µM (top dose mostly 46.1 µM), inactives show at the highest dose activity change, negative = inhibition, usual class: inhibitors; hit rate 0.05% among 340,000; AID 493014; active = well fitted inhibition curve with a large enough effect in the signal ratio, with a control signal flat, not every such curve was filed as active; inconclusive = small, poorly fitted or top-dose-only effect, or effect the other way, or a change in a side signal; the % refers to the signal ratio;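 also: potency is read from the fitted curve at half-maximal effect; plate controls were basal doxycycline-induced cells for no effect and cells given 10 µM MG132 for full effect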
#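 Cell line TMD8 (human ABC DLBCL), stably expressing tet-inducible CBG68-IkBa fusion and CBR; IMDM/0.5% FBS; cpd up to 46 uM; dox induction, 4 h, 37C/5% CO2; dual luminescence; green/red ratio; MG132 control.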
# BRCA1 expr up: activators of BRCA1 expression; MCF7-BRCA1-FFLuc reporter, luminescence, 48 h; response scale: scaled: vehicle 0%, 10 µM genistein 100%; Potency, µM (doses to about 46.1 µM), for inactives: at the highest dose activation, most hits filed as activators; hit rate 1.1% among 380,000; AID 624202; also: potency is read from the fitted curve at half-maximal effect; nearly all actives have a fitted effect of over 80% in size
#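 Quantitative HTS in MCF7 cells stably reporting BRCA1 expression via firefly luciferase. Compound treatment lasts 48 h at 37 °C in phenol-red free MEM. Activation is expressed relative to genistein at 10 microM and DMSO.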
# TCR act: T cell receptor activation; primary human leukocytes, anti-CD3, IL-2 HTRF, 48 h; Potency, µM (highest dose often 9.22 µM), for the others: at the highest dose activation of IL-2 secretion, usual class: activators; 330,000 tested, under 10 active; AID 504894; also: % of control where 0% means no effect
#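 IL-2 produced over 48 hr by a-CD3 bead-stimulated primary human leukocytes exposed to compounds was detected with a homogeneous time-resolved FRET immunoassay, 665nm acceptor signal after 320nm excitation.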
# PTHR1 ag: PTHR1 (human) receptor agonism; Potency, µM (titrated, usually from 115 µM), without a hit: at the highest dose activation, hits mostly activators; Q03431; hit rate 0.075% among 410,000; HEK293 GP2 PTHR1 cells, GloSensor cAMP luminescence, 1 h; AID 743266; also: potency is read from the fitted curve at half-maximal effect; nearly all actives have a fitted effect of over 55% in size
# Target sequence (Q03431 whole entry, looked up): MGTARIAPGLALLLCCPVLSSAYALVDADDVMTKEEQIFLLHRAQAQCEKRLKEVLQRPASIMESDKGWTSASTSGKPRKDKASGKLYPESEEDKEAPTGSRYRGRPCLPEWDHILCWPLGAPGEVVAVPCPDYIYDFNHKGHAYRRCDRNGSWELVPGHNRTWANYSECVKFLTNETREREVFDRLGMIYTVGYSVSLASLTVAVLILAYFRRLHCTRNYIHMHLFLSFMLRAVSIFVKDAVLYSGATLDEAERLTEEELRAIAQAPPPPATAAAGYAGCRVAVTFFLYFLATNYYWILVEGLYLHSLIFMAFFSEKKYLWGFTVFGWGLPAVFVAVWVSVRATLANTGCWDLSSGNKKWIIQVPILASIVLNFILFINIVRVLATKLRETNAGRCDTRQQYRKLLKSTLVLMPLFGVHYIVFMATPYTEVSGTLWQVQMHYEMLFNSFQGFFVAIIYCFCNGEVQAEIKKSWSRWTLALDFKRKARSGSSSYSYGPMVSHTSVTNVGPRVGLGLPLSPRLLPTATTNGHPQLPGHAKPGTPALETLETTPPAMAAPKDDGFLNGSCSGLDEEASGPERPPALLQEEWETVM
#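 HEK-293-derived GP2 cells expressing PTHR1 and a GloSensor cAMP reporter, 3,000/well, plated overnight, given luciferin plus IBMX (each 0.5 mM as added) for 1 h at 37 °C, then compound for 1 h at 37 °C. Luminescence was read after 15 min at room temperature.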
# Mito fusion act: mitochondrial division inhibition or fusion activation | S. cerevisiae fusion-defective mutant growth rescue, CellTiterGlo 48 h | Potency, µM (top dose mostly 46.1 µM), for the others: top-dose growth rescue (activation), hits mostly activators | hit rate 0.23% among 320,000; also: potency is read from the fitted curve at half-maximal effect; % of control where 0% means no effect; nearly all actives have a fitted effect of over 45% in size
#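 Temperature-sensitive fusion-defective S. cerevisiae (e.g. fzo1-1, mgm1-5) were grown with compound in YPEG medium (3% ethanol, 3% glycerol) for 48 hours at 37C. Growth rescue was measured as viability by CellTiterGlo luminescence after 10 minutes at ambient.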
# Numbers without * were called inactive; i = inactive; ? = inconclusive; . = no result shown; [ ] = another dose, or the depositor's remark. Unless noted, calls follow the shape of the dose curve; as a rule, active = well fitted curve in the direction sought with a large enough effect; inconclusive = small, poorly fitted or top-dose-only effect, or another doubt; inactive = no such curve, though single readings can be large; an effect the other way counts as inactive or inconclusive.
SMILES,IL2 activator,Chronic BCR inh,BRCA1 expr up,TCR act,PTHR1 ag,Mito fusion act
Cc1ccccc1-c1nnc(SCc2ccccc2)o1,-3,?,10µM*,-5%,-13%[57.5 µM],15%
O=C(Nc1ccc(SC(F)F)cc1)c1ccc(F)cc1,0,?,3.2µM*,-7%,-37%,-1%
CC(=O)c1ccc2c(c1)C1C=CCC1C(c1cc3c(cc1Br)OCO3)N2 (stereo not drawn),0,?,-46%,2%,-20%,13µM*
O=CC(=O)c1ccc(F)cc1,.,.,0%,.,.,.
COc1ccc(NC(=O)c2coc(C)c2)cc1,0,-10%,5.6µM*,3%,i,4%
COc1ccccc1OCc1cc(C(=O)N2CCCC(OCc3cccnc3)C2)no1 (stereo not drawn),-2,1%,7.1µM*,-15%,-16%,2%
N#C/C(=C\c1ccccc1[N+](=O)[O-])c1nc(C2CC2)cs1,-4,2%,0%,-2%[46.1 µM],-33%,20µM*
CCOC(=O)C1CCN(S(=O)(=O)c2ccc3[nH]c(=O)oc3c2)CC1,-1,?,7%,-1%,-1%,-3%
OCC1O[C@H]([S-])[C@H](O)[C@@H](O)[C@@H]1O.[Au+] (stereo partly drawn),.,.,.,.,.,4%
Cc1ccc(OCC(=O)Nc2ccc(F)cc2)c([N+](=O)[O-])n1,2,6%,82%,.,-7%,1%
Cc1ccccc1-c1noc(C23CC4CC(CC(C4)C2)C3)n1,1,13%,0%[1.84 µM],0%,-2%,2%
CCC1(c2ccc(F)cc2)NC(=O)N(CC(=O)N2CCN(S(=O)(=O)c3ccc(C)cc3)CC2)C1=O (stereo not drawn),0,-3%,1%,5%,-18%,-11%
COc1cccc(-c2nc(-c3ccc4c(c3)NC(=O)CO4)cs2)c1,0,?,10µM*,2%,-3%,-5%
O=c1c(N2CCCCC2)coc2ccccc12,-2,-12%,8.9µM*,-3%,-11%[57.5 µM],-4%
O=C(O)c1ccccc1C(=O)NCc1c(Cl)cccc1Sc1ccc(Cl)cc1,1,?,-18%,-1%,-25%,5%
COc1cc2c(cc1OC)/C(=C/c1ccc(Br)cc1)C(=O)OC2,0,?,-65%,2%[46.1 µM],i,16µM*
COc1cc(/C=N/OCC(=O)Nc2ccc(OC(F)F)cc2)ccc1OCc1ccccc1,-1,-1%,-20%,-1%[46.1 µM],-5%,-2%
Cn1c(CO)cnc1SCC(=O)c1ccc(Br)cc1,0,0%,43%,1%,-21%,0%
COc1ccc2nc(NC(=S)NC(=O)c3ccco3)sc2c1,-2,?,5µM*,2%,-14%,7%
N=C1SCC(=O)N1c1nc(-c2ccccc2)cs1,1,?,7.9µM*,-2%,i,-3%
O=c1[nH]cnc2cc(-c3ccccc3)sc12,-1,?,2.8µM*,-3%,-19%,12%
Nc1ccccc1-c1nc2ccccc2[nH]1,-2,15%,?,0%,-11%[57.5 µM],5%
CC(NC(=O)c1ccccc1)C(=O)N/N=C/c1cccc([N+](=O)[O-])c1 (stereo not drawn),1,?,20%,-4%,i,6%
CC(=C/c1ccccc1)/C=C1/SC(N2CCOCC2)=NC1=O,2,?,11µM*,4%,-6%,4%
O=C(NC(=S)Nc1nc2ccccc2s1)c1ccco1,-3,?,33%,8%[46.1 µM],-27%,-1%
SMILES,IL2 activator,Chronic BCR inh,BRCA1 expr up,TCR act,PTHR1 ag,Mito fusion act
CN(C)CCNC(=O)c1sc2nc(-c3ccccc3)cc(C(F)(F)F)c2c1N,-1,7%,-72%,2%,-1%,-11%
CC1CCN(C(=O)CCc2nnc(-c3ccccc3)o2)CC1,-2,-3%,13µM*,1%,-15%,5%
COC(=O)c1ccc(NC(=O)CN(c2ccc(OC)cc2)S(C)(=O)=O)cc1,3,?,11µM*,0%,i,0%
O=C(c1ccccc1)c1ccc2c(c1)OCCCO2,-1,?,1.4µM*,-2%,-15%,-1%
O=C(C[n+]1ccccc1)c1ccc(O)c(O)c1,.,.,1%,.,.,.
Cc1nn(-c2ccccc2)c(C)c1/C=N/NC(=O)CSc1nnc(SCc2ccccc2Cl)s1,0,3%,13µM*,1%[46.1 µM],i,0%
Cc1ccnc2cc(Cl)c(Cl)cc12,.,.,-14%,.,.,.
O=C(CNc1ccc2ccccc2c1)N/N=C/c1cc2ccccc2nc1Cl,1,-4%,-41%,3%,-13%,14µM*
O=C(Nc1cccc(NC(=O)c2ccco2)c1)c1ccccc1,1,-15%,-4%,-3%,i,4%
CC1(C)CC(=O)c2sc(NC(=O)C(C)(C)C)nc2C1,-1,?,7.9µM*,0%,-51%,-6%
COc1ccc(-c2cc3ncc(C)n3c(Nc3ncccc3C(N)=O)n2)cc1OC,.,.,.,.,.,-2%
COCCNC(=S)N1CCN(c2nc3ccccc3s2)CC1,0,0%,30%,14%,-46%,21%
Cc1ccc(C2CCN(C(=O)Nc3ccc(C)c(C)c3)C2)cc1 (stereo not drawn),.,15%,.,.,-19%,.
CCOC(=O)Cc1ccc2sc(-c3ccccc3)nc2c1,0,?,4.5µM*,-1%[46.1 µM],-20%,-1%
CCOC(=O)c1cnc(SCC(C)C)nc1N,-1,2%,7.9µM*,0%,-11%,5%
Clc1ccc2c(ccc[n+]2CCC2CCCCC2)c1,.,.,-49%,.,.,.
COc1ccc2cc(CO)c(Cl)nc2c1,-2,-18%,25%,5%,-6%,-2%
O=C(Nc1ccc2c(c1)OCO2)N1CCN(c2ccccc2Cl)CC1,-1,-20%,10µM*,-7%,-8%,7%
Cc1ccc(C)c(Nc2nnc(-c3ccc(C)c(S(=O)(=O)NCC4CCCO4)c3)c3ccccc23)c1 (stereo not drawn),.,.,.,.,-31%,.
Cc1ccc(C)c(NC(=O)N2CCc3cc(S(=O)(=O)N4CCC(C)CC4)ccc32)c1,.,.,.,.,i,.
COc1ccc2oc(=O)c(C(=O)Nc3cccc(C)c3)cc2c1,-1,?,3.2µM*,10%,-16%,2%
CCC1CCCCN1C(=O)CSc1nnc(-c2cccs2)o1 (stereo not drawn),-2,-2%,8.9µM*,-1%,-15%,-5%
CCc1c(C)nc2cc(-c3ccc(OC)cc3)[nH]n2c1=O,-2,5%,8.9µM*,2%,-9%[57.5 µM],-1%
COc1ccc2c(c1)c1c(c(=O)n(-c3ccc(C)cc3)c(=O)n1CC(=O)NCc1ccc(C)cc1)n2C,.,.,-3%,.,i,.
C=CCn1c(C)cc(C(=O)CSc2ccc(NC(C)=O)cc2)c1C,1,-11%,?,1%,-9%[57.5 µM],2%
